# Reference: PubChem BioAssay AID1159580 (chemical genetic matrix, 2015)
# Values joined by “and” are separate entries in the source; they are usually repeats but may differ in a detail not shown here. Equal values may be shown once. Screen size: about 5,500 compounds; about 2,000 (36%) were called active. Another 18% or so got no clear call; they are omitted. The list shows a part of the results. Unmarked numbers belong to inactive results. No stated cut-off is given here; in the data, active means normalized growth mostly below about 0.91 (no sharp cut-off); inconclusive means no clear call, values can overlap the other calls; inactive means mostly above about 0.92.
# Experiment: chemical genetic growth profiling, strain panel (AID 1159580);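 further: tested at 20 µM; growth read once vehicle control cultures reached saturation at 30 °C; 1 = growth at the plate median or of vehicle wells; lower values mean less growth of the strain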
# Settings: S. cerevisiae deletion strains, growth OD
compound,measurement,setting,value
C[C@@H]1O[C@@H](OC[C@H]2OC(Oc3c(-c4ccc(O)c(O)c4)oc4cc(O)cc(O)c4c3=O)[C@H](O)[C@@H](O)[C@@H]2O)[C@H](O)[C@H](O)[C@H]1O (stereo not given in full),normalized growth,"locus YAL013W, strain DEP1, active compounds read low",0.995
same,normalized growth,"locus YAL021C, strain ccr4, active compounds read low",0.964
same,normalized growth,"locus YAL026C, strain drs2, active compounds read low",0.993
same,normalized growth,"locus YAL030W, strain snc1, active compounds read low",0.998
same,normalized growth,"locus YBL061C, strain skt5, active compounds read low",1.01
same,normalized growth,"locus YBR009C, strain hhf1, active compounds read low",0.994
same,normalized growth,"locus YBR021W, strain FUR4, active compounds read low",1.03
same,normalized growth,"locus YBR023C, strain chs3, active compounds read low",1
same,normalized growth,"locus YBR171W, strain sec66, active compounds read low",1
same,normalized growth,"locus YBR229C, strain ROT2, active compounds read low",1.01
same,normalized growth,"locus YBR231C, strain swc5, active compounds read low",1
same,normalized growth,"locus YBR279W, strain paf1, active compounds read low",0.996
same,normalized growth,"locus YCL011C, strain gbp2, active compounds read low",0.98
same,normalized growth,"locus YCL016C, strain dcc1, active compounds read low",0.982
same,normalized growth,"locus YCL029C, strain bik1, active compounds read low",0.988
same,normalized growth,"locus YCL061C, strain MRC1, active compounds read low",1.01
same,normalized growth,"locus YCL069W, strain vba3, active compounds read low",1.01
same,normalized growth,"locus YCR088W, strain abp1, active compounds read low",1.01
same,normalized growth,"locus YDL005C, strain med2, active compounds read low",1
same,normalized growth,"locus YDL035C, strain GPR1, active compounds read low",0.975
same,normalized growth,"locus YDL040C, strain nat1, active compounds read low",1
same,normalized growth,"locus YDL074C, strain BRE1, active compounds read low",0.949
same,normalized growth,"locus YDL101C, strain DUN1, active compounds read low",1
same,normalized growth,"locus YDL185W, strain tfp1, active compounds read low",0.941
same,normalized growth,"locus YDL192W, strain arf1, active compounds read low",0.989
same,normalized growth,"locus YDR001C, strain nth1, active compounds read low",0.986
same,normalized growth,"locus YDR069C, strain doa4, active compounds read low",1
same,normalized growth,"locus YDR101C, strain arx1, active compounds read low",0.983
same,normalized growth,"locus YDR137W, strain rgp1, active compounds read low",0.974
same,normalized growth,"locus YDR150W, strain NUM1, active compounds read low",0.996
same,normalized growth,"locus YDR159W, strain sac3, active compounds read low",1.07
same,normalized growth,"locus YDR162C, strain NBP2, active compounds read low",1.01
same,normalized growth,"locus YDR195W, strain ref2",1
same,normalized growth,"locus YDR297W, strain sur2, active compounds read low",1.01
same,normalized growth,"locus YDR318W, strain mcm21, active compounds read low",1
same,normalized growth,"locus YDR334W, strain swr1, active compounds read low",1
same,normalized growth,"locus YDR335W, strain msn5, active compounds read low",0.979
same,normalized growth,"locus YDR388W, active compounds read low",1
same,normalized growth,"locus YDR392W, strain spt3, active compounds read low",0.979
same,normalized growth,"locus YDR502C, strain sam2, active compounds read low",1.01
same,normalized growth,"locus YEL003W, strain gim4, active compounds read low",1.01
same,normalized growth,"locus YEL037C, strain rad23, active compounds read low",1.01
same,normalized growth,"locus YEL061C, strain CIN8 (second series), active compounds read low",1
same,normalized growth,"locus YEL061C, strain CIN8, active compounds read low",1.01
same,normalized growth,"locus YER015W, strain faa2, active compounds read low",0.973
same,normalized growth,"locus YER016W, strain bim1, active compounds read low",1
same,normalized growth,"locus YER110C, active compounds read low",0.985
same,normalized growth,"locus YER111C, strain swi4, active compounds read low",0.994
same,normalized growth,"locus YER155C, strain BEM2 (second series), active compounds read low",1.09
same,normalized growth,"locus YER155C, strain BEM2, active compounds read low",1
same,normalized growth,"locus YER167W, strain BCK2, active compounds read low",1.01
same,normalized growth,"locus YFR010W, strain ubp6, active compounds read low",1
same,normalized growth,"locus YGL078C, strain dbp3, active compounds read low",0.971
same,normalized growth,"locus YGL086W, strain mad1, active compounds read low",0.997
same,normalized growth,"locus YGL167C, strain pmr1, active compounds read low",0.975
same,normalized growth,"locus YGL173C, strain kem1, active compounds read low",1.02
same,normalized growth,"locus YGL227W, strain vid30, active compounds read low",1
same,normalized growth,"locus YGL240W, strain doc1, active compounds read low",1.04
same,normalized growth,"locus YGL248W, strain PDE1, active compounds read low",1.03
same,normalized growth,"locus YGL253W, strain hxk2, active compounds read low",0.991
same,normalized growth,"locus YGR078C, strain PAC10, active compounds read low",1.03
same,normalized growth,"locus YGR135W, strain pre9, active compounds read low",1.03
same,normalized growth,"locus YGR252W, strain gcn5, active compounds read low",1.09
same,normalized growth,"locus YHR013C, strain ard1, active compounds read low",0.979
same,normalized growth,"locus YHR027C, strain rpn1, active compounds read low",0.985
same,normalized growth,"locus YHR030C, strain SLT2, active compounds read low",0.992 and 1.1
same,normalized growth,"locus YHR079C, strain IRE1 (second series), active compounds read low",0.98
same,normalized growth,"locus YHR079C, strain IRE1, active compounds read low",1.07
same,normalized growth,"locus YHR094C, strain hxt1, active compounds read low",0.997
same,normalized growth,"locus YHR129C, strain ARP1, active compounds read low",1.01
same,normalized growth,"locus YHR142W, strain chs7, active compounds read low",0.969
same,normalized growth,"locus YHR200W, strain rpn10, active compounds read low",1
same,normalized growth,"locus YIL066C, strain RNR3, active compounds read low",1
same,normalized growth,"locus YIL073C, strain SPO22, active compounds read low",0.99
same,normalized growth,"locus YIL125W, strain kgd1, active compounds read low",0.994
same,normalized growth,"locus YIR030C, strain dcg1, active compounds read low",0.997
same,normalized growth,"locus YJL092W, strain hpr5, active compounds read low",1
same,normalized growth,"locus YJL095W, strain BCK1 (second series), active compounds read low",1
same,normalized growth,"locus YJL095W, strain BCK1, active compounds read low",1.07 and 1.06
same,normalized growth,"locus YJL115W, strain asf1, active compounds read low",0.968
same,normalized growth,"locus YJL129C, strain trk1, active compounds read low",0.987
same,normalized growth,"locus YJL134W, strain LCB3, active compounds read low",0.997
same,normalized growth,"locus YJL154C, strain vps35, active compounds read low",0.999
same,normalized growth,"locus YJL164C, strain tpk1, active compounds read low",0.974
same,normalized growth,"locus YJL166W, strain qcr8, active compounds read low",1.02
same,normalized growth,"locus YJL168C, strain set2, active compounds read low",0.996
same,normalized growth,"locus YJL187C, strain SWE1 (second series), active compounds read low",1.01
same,normalized growth,"locus YJL187C, strain SWE1, active compounds read low",0.999
same,normalized growth,"locus YJR043C, strain POL32, active compounds read low",1
same,normalized growth,"locus YJR066W, strain TOR1, active compounds read low",1
same,normalized growth,"locus YJR075W, strain HOC1, active compounds read low",1.02
same,normalized growth,"locus YKL009W, strain mrt4, active compounds read low",1.11
same,normalized growth,"locus YKL068W, active compounds read low",0.982
same,normalized growth,"locus YKL085W, strain MDH1 (second series), active compounds read low",0.992
same,normalized growth,"locus YKL085W, strain MDH1, active compounds read low",0.992
same,normalized growth,"locus YKL160W, strain elf1, active compounds read low",0.976
same,normalized growth,"locus YKR001C, strain vps1, active compounds read low",1.01
same,normalized growth,"locus YKR026C, strain gcn3, active compounds read low",1
same,normalized growth,"locus YKR091W, strain srl3, active compounds read low",0.996
same,normalized growth,"locus YLL001W, strain dnm1, active compounds read low",0.942
same,normalized growth,"locus YLL026W, active compounds read low",0.997
same,normalized growth,"locus YLL041C, strain sdh2, active compounds read low",0.995
same,normalized growth,"locus YLR027C, strain aat2, active compounds read low",1.01
same,normalized growth,"locus YLR039C, strain RIC1, active compounds read low",0.979
same,normalized growth,"locus YLR058C, strain SHM2, active compounds read low",1.03
same,normalized growth,"locus YLR102C, strain apc9, active compounds read low",1
same,normalized growth,"locus YLR113W, strain HOG1, active compounds read low",1.03
same,normalized growth,"locus YLR221C, strain rsa3, active compounds read low",1.06
same,normalized growth,"locus YLR258W, strain gsy2, active compounds read low",1.02
same,normalized growth,"locus YLR262C, strain YPT6 (second series), active compounds read low",1.03
same,normalized growth,"locus YLR262C, strain YPT6, active compounds read low",0.99
same,normalized growth,"locus YLR268W, strain sec22, active compounds read low",0.977
same,normalized growth,"locus YLR320W, strain mms22, active compounds read low",1.08
same,normalized growth,"locus YLR330W, strain CHS5, active compounds read low",0.999
same,normalized growth,"locus YLR342W, strain FKS1 (second series), active compounds read low",1
same,normalized growth,"locus YLR342W, strain FKS1, active compounds read low",1.01
same,normalized growth,"locus YLR357W, strain rsc2, active compounds read low",0.955
same,normalized growth,"locus YLR370C, strain arc18, active compounds read low",1.01
same,normalized growth,"locus YLR371W, strain rom2, active compounds read low",0.995
same,normalized growth,"locus YLR384C, strain iki3, active compounds read low",0.993
same,normalized growth,"locus YLR418C, strain cdc73, active compounds read low",1.03
same,normalized growth,"locus YML016C, strain PPZ1, active compounds read low",1.01
same,normalized growth,"locus YML032C, strain rad52, active compounds read low",1.03
same,normalized growth,"locus YML120C, strain ndi1, active compounds read low",0.972
same,normalized growth,"locus YML124C, strain tub3, active compounds read low",0.993
same,normalized growth,"locus YMR058W, strain fet3, active compounds read low",0.881 (active)
same,normalized growth,"locus YMR078C, strain ctf18, active compounds read low",0.999
same,normalized growth,"locus YMR125W, strain sto1, active compounds read low",0.965
same,normalized growth,"locus YMR129W, active compounds read low",1.01
same,normalized growth,"locus YMR205C, strain PFK2, active compounds read low",1
same,normalized growth,"locus YMR223W, strain ubp8, active compounds read low",1.01
same,normalized growth,"locus YMR231W, strain pep5, active compounds read low",1
same,normalized growth,"locus YMR307W, strain GAS1, active compounds read low",1.03
same,normalized growth,"locus YNL067W, strain RPL9B, active compounds read low",1.01
same,normalized growth,"locus YNL071W, strain lat1, active compounds read low",1.02
same,normalized growth,"locus YNL183C, strain NPR1, active compounds read low",0.999
same,normalized growth,"locus YNL209W, strain ssb2, active compounds read low",0.939
same,normalized growth,"locus YNL233W, strain BNI4, active compounds read low",1.02
same,normalized growth,"locus YNL248C, strain rpa49, active compounds read low",1.01
same,normalized growth,"locus YNL250W, strain rad50, active compounds read low",0.963
same,normalized growth,"locus YNL271C, strain bni1, active compounds read low",0.987
same,normalized growth,"locus YNL298W, strain CLA4, active compounds read low",0.982
same,normalized growth,"locus YNL307C, strain MCK1, active compounds read low",0.987
same,normalized growth,"locus YNL322C, strain KRE1 (second series), active compounds read low",0.997
same,normalized growth,"locus YNL322C, strain KRE1, active compounds read low",1.01
same,normalized growth,"locus YNR049C, strain mso1, active compounds read low",0.998
same,normalized growth,"locus YNR052C, strain pop2, active compounds read low",1.01
same,normalized growth,"locus YOL006C, strain TOP1, active compounds read low",1.03
same,normalized growth,"locus YOL012C, strain htz1",0.939
same,normalized growth,"locus YOL147C, strain pex11, active compounds read low",1
same,normalized growth,"locus YOR001W, strain rrp6, active compounds read low",1.03
same,normalized growth,"locus YOR061W, strain CKA2, active compounds read low",1.01
same,normalized growth,"locus YOR069W, strain VPS5, active compounds read low",0.994
same,normalized growth,"locus YOR070C, strain gyp1, active compounds read low",0.999
same,normalized growth,"locus YOR080W, strain dia2, active compounds read low",1.01
same,normalized growth,"locus YOR083W, strain WHI5, active compounds read low",0.97
same,normalized growth,"locus YOR106W, strain vam3, active compounds read low",0.877
same,normalized growth,"locus YOR136W, strain idh2, active compounds read low",0.99
same,normalized growth,"locus YOR144C, strain elg1, active compounds read low",1.01
same,normalized growth,"locus YOR184W, strain ser1, active compounds read low",1
same,normalized growth,"locus YOR231W, strain MKK1, active compounds read low",1.05
same,normalized growth,"locus YOR265W, strain rbl2, active compounds read low",1.01
same,normalized growth,"locus YOR270C, strain vph1, active compounds read low",1
same,normalized growth,"locus YOR290C, strain snf2, active compounds read low",0.959
same,normalized growth,"locus YOR316C, strain cot1, active compounds read low",0.999
same,normalized growth,"locus YPL051W, strain arl3, active compounds read low",0.971
same,normalized growth,"locus YPL078C, strain atp4, active compounds read low",0.941
same,normalized growth,"locus YPL106C, strain sse1, active compounds read low",0.999
same,normalized growth,"locus YPL240C, strain hsp82, active compounds read low",1
same,normalized growth,"locus YPL256C, strain CLN2, active compounds read low",1.09
same,normalized growth,"locus YPR119W, strain clb2, active compounds read low",1
same,normalized growth,"locus YPR141C, strain kar3, active compounds read low",0.994
same,normalized growth,"locus YPR163C, strain tif3, active compounds read low",0.998
same,normalized growth,"locus YPR167C, strain met16, active compounds read low",0.991
same,normalized growth,"strain wtn01, active compounds read low",0.975
